Data on 26 compounds can be found in PubChem BioAssay.

Molecules are shown by their SMILES. Activity calls are given as the source filed them.

Sequence of NADPH oxidase 2 (Homo sapiens) (P04839 whole entry, looked up): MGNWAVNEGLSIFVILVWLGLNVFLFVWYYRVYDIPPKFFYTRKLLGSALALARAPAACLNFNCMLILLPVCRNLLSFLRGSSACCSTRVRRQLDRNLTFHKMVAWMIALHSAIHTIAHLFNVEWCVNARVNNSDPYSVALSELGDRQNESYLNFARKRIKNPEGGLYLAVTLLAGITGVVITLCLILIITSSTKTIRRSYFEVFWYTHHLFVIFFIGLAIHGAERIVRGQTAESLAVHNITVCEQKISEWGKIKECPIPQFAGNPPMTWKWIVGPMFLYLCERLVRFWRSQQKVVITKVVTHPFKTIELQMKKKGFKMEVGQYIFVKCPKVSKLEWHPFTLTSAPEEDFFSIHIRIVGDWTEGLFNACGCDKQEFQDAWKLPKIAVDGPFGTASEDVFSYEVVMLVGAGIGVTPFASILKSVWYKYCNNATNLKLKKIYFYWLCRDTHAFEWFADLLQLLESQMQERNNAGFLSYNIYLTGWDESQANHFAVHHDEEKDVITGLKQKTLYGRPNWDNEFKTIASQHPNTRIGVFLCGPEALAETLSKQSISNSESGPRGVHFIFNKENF

The experiment concerns the target NADPH oxidase 2 (Homo sapiens) (UniProt P04839). Briefly: compounds shifting NOX2 Amplex Red fluorescence – cell-based, HEK293-NOX2, PMA-stimulated, NOX inhibitor project, primary screen (AID 1159). Also: test concentration not given here. Particulars: 45 min, higher = more signal, called active from +8 up or from −8 down.
For the compound `CC1CC/C=C\[C@H]2OC34C=CCN(C(C)C)C(=O)[C@H]3N(CCO)C(=O)[C@@H]4C2C(=O)O1` (stereo partly specified), the z-score is 2.21 (inactive).
The figure for `C=C(/C(=C/C[C@H](OC(=O)c1ccncc1)c1ccc(CO)o1)c1cnc2ccccc2c1)C(C)C` is 1.42 (inactive); for `Cc1ccc(F)cc1S(=O)(=O)N[C@@H]1CCN(Cc2ccc(Br)cc2)C1` it is -0.955 (inactive); for `CN1C2C=C(CCCO)C(C3C(=O)N(C(N)=O)C(=O)C32)C1C1CC1` (stereo unspecified) it is 0.191 (inactive).
To `Cc1ccc(S[C@]2(C(=O)O)CC(=O)N(C3CCCCC3)[C@@H]2c2ccc(CO)cc2I)cc1` belongs 3.66 (inactive).
The figure for `COCCOC(=O)N1C(=O)[C@@]2(c3cc(C#CC4(O)CCCCCC4)ccc31)[C@H](C(=O)N1CCc3cc(OC)c(OC)cc3C1)[C@H]1C(=O)O[C@H](c3ccccc3)[C@H](c3ccccc3)N1[C@@H]2c1ccc(OCCO)cc1` is 1.6 (inactive).
With `COC(=O)[C@@]1(Cc2ccc(OC)cc2)[C@H]2c3cc(C(=O)N4CCCC4)n(CCc4c[nH]c5ccc(O)cc45)c3C[C@H]2CN1C(=O)c1ccccc1`, the z-score was -0.648 (inactive).
As for `CN(C)C(=O)[C@]1(CCC(=O)OC(C)(C)C)N=C(c2ccc(OCCCO)cc2)O[C@@H]1c1ccccc1CN=[N+]=[N-]`, the z-score is 0.629 (inactive).
To `CCOC(=O)C1=CC[C@@H](c2ccccc2)N(S(=O)(=O)c2ccc(C)cc2)[C@H]1c1ccccc1` belongs 0.18 (inactive); to `NC(=O)[C@H]1[C@@H]2C(=O)O[C@@H](c3ccccc3)[C@@H](c3ccccc3)N2[C@@H](c2ccc(OCCO)cc2)[C@]12C(=O)Nc1ccc(C#CCCO)cc12`, 2.03 (inactive); to `CCCCCCCCCC(O)C1C=CC2C(=O)N(c3ccccc3)C(=O)C2N1Nc1cc(OC)c(OC)c(OC)c1` (stereo unspecified), -2.86 (inactive).
The figure for `COc1cc(OC)c(C(O)C2C=CC3C(=O)N(Cc4ccccc4)C(=O)C3N2n2cnnc2)cc1Br` (stereo unspecified) is -3.2 (inactive); for `O=C1O[C@@H](c2ccccc2)[C@@H](c2ccccc2)N2[C@@H](c3ccc(OCCO)cc3)[C@]3(C(=O)Nc4ccc(C#CC5=CCCCC5)cc43)[C@@H](C(=O)NC[C@H](O)c3ccccc3)[C@H]12` it is 1.61 (inactive).
As to `CC(C)[Si](C#CCCCC#N)(O[C@H](c1ccccc1)c1cn(Cc2ccccc2)nn1)C(C)C`, the z-score was -0.502 (inactive).
To `CC1=C2[C@@H](CCc3ccccc3)OB(O)C[C@@H]2[C@@H]2C(=O)N(C)C(=O)[C@@H]2C1` belongs 0.162 (inactive).
The figure for `COc1ccc([Si](C)(C)[C@H]2[C@H](CC(=O)N(CCO)Cc3ccccc3)O[C@@]3(C(=O)N(C)c4c(Br)cc(C)cc43)[C@@H]2C)cc1` is -2.5 (inactive); for `C=CC[C@@]1(C(=O)NCCCOC)N=C(c2ccc(OCCCO)cc2)O[C@@H]1c1ccccc1N=[N+]=[N-]` it is -3.32 (inactive).
The figure for `COC(=O)C(CC#Cc1ccc2c(c1)[C@]1(C(=O)N2)[C@H](c2ccc(O)cc2)N2[C@H](c3ccccc3)[C@H](c3ccccc3)OC(=O)[C@H]2[C@@H]1C(=O)NC[C@H](O)c1ccccc1)C(=O)OC` is 1.39 (inactive); for `COc1ccc([Si](C)(C)[C@H]2[C@H](CC(=O)N3Cc4ccccc4C[C@H]3CO)O[C@@]3(C(=O)N(Cc4ccc(N5CCOC5=O)cc4)c4ccccc43)[C@@H]2C)cc1` it is -0.659 (inactive).
In the case of `COC(=O)c1c(CC[C@@H](CO)NC(=O)N[C@@H](C)Cn2cc(-c3ccccn3)nn2)oc(C(C)=O)c1C(=O)OC`, the z-score was -3.95 (inactive).
For `COCC(=C=CC[C@H](O)c1ccc(OCCO)cc1)CCO`, the z-score was 1.03 (inactive).
To `N[C@@H](Cc1ccccc1)C(=O)NCc1cn(Cc2ccccc2)nn1` belongs 0.64 (inactive).
To `CCOC(=O)C[C@H]1[C@H](OC(=O)Cc2ccc3c(c2)OCO3)[C@@H](NC(=O)c2ccc3ccccc3n2)c2cc(OCCCO)ccc2N1C(=O)c1ccccc1` belongs -1.88 (inactive); to `CC(CO)N1C(=O)[C@]2(C)C3C(=O)OCCC/C=C\[C@H]3OC23C=CCN(c2ccc(Cl)cc2)C(=O)[C@@H]13` (stereo partly specified), 1.25 (inactive).
On to `CC(=O)NCCCC[C@@H]1NC(=O)[C@@H]2C[C@H](C(=O)NCCCCCN)[C@H](c3ccc(O)cc3)N2C1=O`, for which the z-score was 1.93 (inactive).
The figure for `COC(=O)[C@@]1(Cc2ccccc2)[C@H]2c3cc(C(=O)N(C)C)n(Cc4ccc(C)o4)c3C[C@H]2CN1C(=O)c1ccccc1` is -3.27 (inactive).
